# Assay results: ChEMBL document CHEMBL1157539, “Thousands of chemical starting points for antimalarial lead identification” (Nature, 2010)
# System: Plasmodium falciparum
# Assay: GSK_TCMDC: Inhibition of Plasmodium falciparum Dd2 in whole red blood cells, using parasite LDH activity as an index of growth. Test compounds present at 2uM
# Format: functional
row,Structure (SMILES),Inhibition
1,CN(CCN(C)C(=O)NCc1ccccc1)C(=O)NCc1ccccc1,0%
2,CCCCN(C)CC#Cc1ccc(-c2ccc3[nH]c(C)c(Br)c(=O)c3c2)cn1,93%
3,Cc1ccc(NC(=O)c2ccc3ncccc3c2)cc1OC1CCN(CCC(C)C)C1.O=C(O)C(F)(F)F (stereo not drawn),62%
4,Cc1ccc(O)cc1Nc1ccnc2ccc(-c3csc(CNCCN4CCOCC4)n3)cc12,97%
5,N#Cc1cccc(Nc2nccc(Nc3ccc(Oc4ccccc4)cc3)n2)c1,17%
6,CCOc1ccc2[nH]c(C)cc(=NN=Cc3ccc(Cl)cc3)c2c1,100%

# System: HepG2
# Assay: GSK_TCMDC: Percent inhibition of human HepG2 cell line. Test compounds present at 10uM.
# Format: functional
row,Structure (SMILES),Inhibition
1,CCN(CC)CCOC(=O)c1ccc(NC(=O)c2cc(-c3ccc(C)cc3)nc3ccccc23)cc1.Cl,22%
2,Cc1cc2ncn(-c3ccnc(N4CCN(CCCN5CCCC5)CC4)n3)c2cc1C.O=C(O)C(F)(F)F,24%
3,O=C(Nc1ccc(F)cc1)c1ccc(C(=O)NC2CCN(CC3CCCCC3)CC2)cc1.O=C(O)C(F)(F)F,34%
4,O=C(/C=C/c1ccc(Cl)c(Cl)c1)NCCCCCN1CCC(NC(=O)Nc2ccc(F)cc2F)CC1,14%
5,Cc1cc(N[C@@H](CC(C)C)C(=O)NCCOc2ccccc2)nc(NCC2CCCCC2)n1.O=C(O)C(F)(F)F,24%
6,CCN(CCCN1CCCCC1)c1cc(C)nc(Nc2ccc(C)cc2)n1.O=C(O)C(F)(F)F,17%
7,CN1CCN(CCCN(Cc2ccc(-c3ccc(CNCc4ccc5c(c4)OCO5)cc3)cc2)C(=O)CCC2CCCC2)CC1.O=C(O)C(F)(F)F,55%
8,CCCC(C)Nc1nc(C)cc(N[C@@H](CC(C)C)C(=O)Nc2ccc(OC)cc2)n1.O=C(O)C(F)(F)F (stereo partly drawn),18%
9,COc1ccc2nccc([C@@H](O)CN3CCC(NCc4cc5ccccc5cn4)CC3)c2n1.O=C(O)C(=O)O,3%
10,Cc1cccc2nc(-c3ccc(-c4cccc(NC(=O)CCc5c[nH]cn5)c4)s3)[nH]c12,2%
11,Cc1cccc2nc(-c3cccc(-c4ccc(NC(=O)Nc5ccsc5)cc4)c3)[nH]c12,27%
12,O=C(Cc1ccc(-n2cnnn2)cc1)N(Cc1cncn1Cc1cccc(C(F)(F)F)c1)CC1CC1,0%
13,Br.Cc1cc(C)c(C)c(OCCCON2C(=N)N=C(N)NC2(C)C)c1C,64%
14,COC(=O)COc1cc(C(=O)NCCCCN2CCC(c3ccc4c(c3OC)CCCC4)CC2)ccc1-c1ccc(Cl)cc1,32%
15,Cc1cccc2nc(-c3cccc(-c4cccc(NC(=O)CCc5c[nH]cn5)c4)c3)[nH]c12,16%
16,CCNc1cc(CC)nc(Nc2ccc(C)cc2)n1,22%

row,Structure (SMILES),Inhibition
1,CC(C#N)Cc1ccc(-c2cnc(N)c3cc(-c4ccnc(N)n4)ccc23)cc1 (stereo not drawn),56%
2,FC(F)(F)CNc1nc(Nc2ccc3ncccc3c2)nc2[nH]ccc12.O=C(O)C(F)(F)F,37%
3,Cc1cc(C2CCN(CCCCNC(=O)c3ccc(NC(=O)c4ccc(Cl)cc4)cc3)CC2)c(C)cc1OCc1ccccn1.Cl,18%
4,COc1ccc(Nc2ncc(OC)c(Nc3ccccc3C(N)=O)n2)cc1N1CCN(C)CC1.O=CO,63%
5,CS(=O)(=O)c1ccc(-c2cncc(Cl)n2)cc1,8%
6,O=C(Nc1cccc(-c2ccc(CN3CCCC3)cc2)c1)c1ccc(Cl)cc1.O=C(O)C(F)(F)F,29%
7,COc1ccc(Oc2ccc(Nc3ccnc4ccc(C(F)(F)F)cc34)cc2)cc1OC.Cl,0%
8,Oc1cccc(Nc2nc(NCc3ccco3)c3ccccc3n2)c1,9%
9,CCN(CCNS(C)(=O)=O)c1ccc(N)c(C)c1.O.O=S(=O)(O)O,0%
10,Cc1cccc(CC(=N)NCCCCCCNC(=N)Cc2cccc(C)c2)c1.Cl,12%
11,CCn1nc(C(=O)NC2CCOc3ccccc32)c2ccccc2c1=O (stereo not drawn),13%
12,Br.CCN(CC)CCn1c(=N)n(CC(=O)c2ccc(-c3ccccc3)cc2)c2ccccc21,32%
13,CC(C)Oc1cc2c(cc1NS(=O)(=O)c1ccc(-c3ccc(Cl)cc3)cc1)CCN(C)CC2.Cl,100%
14,O=C(NCCCCN1CCC(c2ccc3c(c2OCC2COCO2)CCCC3)CC1)c1ccc(-c2ccc(C(F)(F)F)cc2)cc1 (stereo not drawn),91%
15,CN1CCN(c2ccnc3ccc(NC(=O)Nc4cccc(C#N)c4)cc23)CC1,11%
16,CC(C)(CNCc1ccc(F)c(F)c1)c1nc(-c2ccc(Cl)c(O)c2)c(-c2ccncc2)[nH]1.Cl,74%
